# Test results taken from PubChem BioAssay (NCATS).
# Records with an inconclusive call do not appear. Unmarked numbers belong to inactive results. The call rests on the fitted dose curve; in most records, active means well fitted cell-killing curve with a large enough effect; inconclusive means small, poorly fitted or top-dose-only effect; inactive means flat fitted curve, though single readings scatter.
# Assay: Cell Viability - LYMP2-008 (AID 980);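 further: cells exposed to compound for 24 h at 37 °C; nearly all actives have a fitted effect of over 60% in size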
# Settings: LYMP2-008 lymphoblastoid cell viability, qHTS; series mostly up to 92.2 µM; activity change, negative = cytotoxicity: at the top concentration
# Procedure, shortened: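 Luminescent ATP read-out (CellTiter-Glo, 30 min RT) after 24 hr compound exposure at 37 C of human lymphoblastoid cells in complete medium. Decrease in ATP taken as cytotoxicity; AC50 derived by standard Hill fit of qHTS concentration-response data.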
# On the % scale 0 is the no-effect control and ±100 the full control effect.
row,Structure (SMILES),"activity change, negative = cytotoxicity [%]"
1,CC(C#N)CCC#N (stereo not given),-1.78
2,Nc1cc(Cl)ccc1Cl,-10.2
3,Nc1cccc(Cl)c1,2.86
4,CCC/C=N/O,-1.71
5,COc1c(C(C)(C)C)cc([N+](=O)[O-])c(C)c1[N+](=O)[O-],1.96
6,O=S(=O)(Cl)c1ccccc1,-1.59
7,C=CCOCC1CO1 (stereo not given),8.12
8,Clc1ccccc1,-5.18
9,ClC(Cl)(Cl)C(Cl)(Cl)Cl,-5.64
10,CCOC(=O)C1OC1(C)c1ccccc1 (stereo not given),1.19
11,C/C=C/CC#N,-5.31
12,ClC(Cl)C(Cl)Cl,-6.2
13,Oc1c(Cl)cccc1Cl,-0.105
14,Brc1cccc(-c2ccccc2)c1,-9.68
15,C=CCO,8.65
16,OCCCCO,4.08
17,Nn1cnnc1,3.31
18,BrCCc1ccccc1,-8.85

row,Structure (SMILES),"activity change, negative = cytotoxicity [%]"
1,Cc1ccccc1[N+](=O)[O-],-5.61
2,CCCCOC(=O)c1ccccc1N,0.454
3,Clc1cc(Cl)c(Cl)c(Cl)c1,-18.6
4,Cc1ccc(N)c(C)c1,-8.64
5,C1CC2OC2CC1C1CO1 (stereo not given),-13.1
6,CN(C)C(=O)Cl,-2.57
7,CC(=O)NNc1ccccc1,11.6
8,Cc1ccc(N=C=O)cc1N=C=O,-7.39
9,C=CC(=O)OC,-5
10,CCN(CC)N=O,0.992
11,OCC(Cl)CCl (stereo not given),-28.8
12,CC(C)CON=O,-1.96
13,CC[N+](=O)[O-],-0.0027
14,CC(C)(Cl)[N+](=O)[O-],-2.46
15,C[N+](=O)[O-],-7.69
16,CC(C)OC(=O)Cc1ccccc1,4.51
17,ClCC(Br)CBr (stereo not given),-7.56
